Most compounds without a hit are left out; they make up all but 7.6% or so of the library.
CRE Fsk mod: Cell signaling CRE-BLA (Fsk stim); Potency, µM (series often up to 38.2 µM), most hits filed as activators; 71,000 compounds, 2.5% hits; CHO CRE-bla reporter (cAMP response element driving beta-lactamase), forskolin EC10, beta-lactamase ratio; active = well fitted activation curve with a large enough effect in the signal ratio, with a control signal flat, not every such curve was filed as active; inconclusive = small, poorly fitted or top-dose-only effect, or effect the other way, or a change in a side signal; the % refers to the signal ratio
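CRE-bla CHO cells stimulated with EC10 NKH 477 (water-soluble forskolin) and compound titrations, 3 h at 37C; beta-lactamase read with CCF4 after 2 h at room temperature. Activity from 460/530 nm emission ratio, AC50 values for positive or negative modulation.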
TSHR agonist: qHTS Assay for Agonists of the Thyroid Stimulating Hormone Receptor; Thyrotropin receptor (Homo sapiens), P16473; HEK293-CNG-TSHR cells (CNG channel as cAMP sensor), membrane potential dye, cAMP; Potency, µM (series often up to 57.1 µM), actives largely listed as activators; 73,000 compounds, 0.48% hits; active = well fitted activation curve with a large enough effect in the main read-out, with a control signal flat, not every such curve was filed as active; inconclusive = small, poorly fitted or top-dose-only effect, or a change in a side signal; inactive = no such curve, though single readings can be large or run the other way; reference of the percent scale not stated here;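 also: the control signal comes from parental cells without the receptor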
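HEK 293 cells stably expressing TSHR and a cAMP-gated CNG channel; parental CNG-only cells as counterscreen. Cells preloaded 60 min with membrane potential dye plus 100 uM RO 20-1724, then compound 30 min; fluorescence read at 590 nm.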
HEK293 cAMP ctrl: qHTS Assay for Agonists of the Thyroid Stimulating Hormone Receptor: Activators of Intracellular cAMP Concentrations in Parental HEK 293; parental HEK293 CNG cAMP sensor, membrane potential fluorescence; Potency, µM (series often up to 57.1 µM), hits mostly activators; 73,000 compounds, 2.5% hits; AID 938, 2007; also: nearly all actives have a fitted effect of over 55% in size
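Parental HEK 293 cells stably expressing a modified CNG channel (no TSHR) report cAMP rise as membrane depolarization. Membrane potential dye with 100 uM RO 20-1724 was loaded for 60 min at room temperature, then compound added for 30 min; fluorescence read at 590 nm.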
ERK AVP block: qHTS Assay for Inhibitors of the ERK Signaling Pathway using a Homogeneous Screening Assay; HEK293-V1b, vasopressin-stimulated pERK AlphaScreen; Potency, µM (series often up to 57.5 µM), most hits filed as inhibitors; 72,000 compounds, 0.99% hits; AID 995, 2007; also: nearly all actives have a fitted effect of over 55% in size
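V1b-HEK293 cells; cpd 30 min 37C; 25 nM vasopressin 5 min; lyse 10 min; AlphaScreen beads 5 hr RT. Normalized to DMSO basal and 25 nM vasopressin; AC50 by Hill fit.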
Tau fil binding: qHTS Assay for Tau Filament Binding | Microtubule-associated protein tau (Homo sapiens), P10636 | AID 596, 2007 | 71,000 compounds, 2% hits | Potency, µM (highest dose often 57.1 µM) | recombinant tau filaments, thioflavin S fluorescence, 15 h; filaments grown with octadecylsulfate alongside compound;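 also: actives lower thioflavin S fluorescence by blocking filaments or displacing dye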
Target sequence (P10636 whole entry, looked up): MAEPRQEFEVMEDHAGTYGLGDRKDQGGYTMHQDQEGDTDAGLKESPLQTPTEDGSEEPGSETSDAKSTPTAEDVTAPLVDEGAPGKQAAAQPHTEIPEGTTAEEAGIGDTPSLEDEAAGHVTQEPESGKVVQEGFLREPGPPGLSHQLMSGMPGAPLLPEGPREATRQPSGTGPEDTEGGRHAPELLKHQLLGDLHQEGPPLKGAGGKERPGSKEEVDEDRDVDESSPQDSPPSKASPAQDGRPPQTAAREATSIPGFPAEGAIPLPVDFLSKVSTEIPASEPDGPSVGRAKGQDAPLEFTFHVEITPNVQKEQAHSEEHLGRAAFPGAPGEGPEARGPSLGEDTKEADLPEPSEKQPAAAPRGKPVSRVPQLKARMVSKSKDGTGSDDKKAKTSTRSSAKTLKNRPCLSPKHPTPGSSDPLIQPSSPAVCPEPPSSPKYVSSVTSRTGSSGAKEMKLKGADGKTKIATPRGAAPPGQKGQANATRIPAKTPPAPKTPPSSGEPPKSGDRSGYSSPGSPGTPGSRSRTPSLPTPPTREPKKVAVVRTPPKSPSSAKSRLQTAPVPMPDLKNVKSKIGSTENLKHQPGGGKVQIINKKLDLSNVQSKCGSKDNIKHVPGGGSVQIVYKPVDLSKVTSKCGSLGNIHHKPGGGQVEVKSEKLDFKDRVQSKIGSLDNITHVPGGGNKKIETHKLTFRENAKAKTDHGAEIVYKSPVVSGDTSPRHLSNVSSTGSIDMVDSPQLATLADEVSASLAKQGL
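Quantitative HTS: thioflavine S signal from ODS-induced tau filaments, excited at 450 nm, emission 510 nm. Conditions: 1 uM tau, 30 uM ODS, 15 h at 37 C, pH 7.4.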
Numbers stand for hits; 0 = inactive; ? = inconclusive; - = not tested or not shown; [ ] = another dose, or the depositor's remark. Unless noted, calls follow the shape of the dose curve; as a rule, active = well fitted curve in the direction sought with a large enough effect; inconclusive = small, poorly fitted or top-dose-only effect, or another doubt; inactive = no such curve, though single readings can be large; an effect the other way counts as inactive or inconclusive.

SMILES	CRE Fsk mod	TSHR agonist	HEK293 cAMP ctrl	ERK AVP block	Tau fil binding
CCSc1nc2ccccc2n1CC(=O)N1CCCCC1	0	0	0	0	0
Cc1cc(C)n(-c2nc3ccccc3c(=O)n2OC2CCCCC2)n1	0	0	0	0	0
CCCCn1c(CN2CCN(c3cccc(Cl)c3)CC2)nc2c1c(=O)[nH]c(=O)n2C	10µM	?	?	0	0
O=C(c1cc(-n2cnnc2)ccc1Cl)N1CCN(c2nc(-c3ccccc3)cs2)CC1	0	?	?	25µM	0
Cn1c(=O)c(-c2cc(F)cc(F)c2)nc2cncnc21	?	-	0	0	0
Cc1cc(N)n2ncc(-c3cccc(Br)c3)c2n1	0[7.6 µM]	0[11.4 µM]	0[11.4 µM]	0	1.6µM
O=[N+]([O-])c1ccc2c(N=Nc3ccc4ccccc4c3O)c(O)cc(S(=O)(=O)O)c2c1	0[7.6 µM]	?	?	0[11.5 µM]	3.16µM
CN(C)C(=O)c1ccc(-c2cc(NCc3ccccc3)ncn2)cc1	?	0	0	0	0
O=C(Nc1ccc(N2CCN(C(=O)c3ccccc3)CC2)cc1)c1cc2ccccc2o1	?	0	0	1µM	0
O=C(Nc1cccc(Br)c1)c1cc2ccccc2o1	0	?	25.1µM	?	0
CC1(C)CC(=O)c2c(oc3cc4c(cc23)OCO4)C1	-	-	-	0	-
COC(=O)NC(c1cccc(C)c1)[C@]1(C(C)=O)CCOC1=O (stereo not given in full)	-	0[11.4 µM]	0[11.4 µM]	0[11.5 µM]	-
CCOC(=O)Cn1c(CN2CCN(c3cccc(Cl)c3)CC2)nc2c1c(=O)[nH]c(=O)n2C	?	?	20µM	-	0
Cc1ccc(NC(=O)CSc2nnc(-c3ccccc3Br)o2)cc1C	0	0	0	0	0
COC(=O)c1ccccc1NS(=O)(=O)c1ccc2c3c(cccc13)C(=O)N2	?	0[11.4 µM]	0	0	15.8µM
c1ccc(-c2ccc(N3CC4(CCNCC4)C3)cc2)cc1	?	?	0	?	13µM
COc1ccc2c(Cl)c(-c3nnc4n3CCCCC4)sc2c1	?	0	0	0	0
CCOC(=O)c1ccc(NC(=O)Nc2ccc3c(c2)OCCO3)cc1	0	0	0	25.1µM	0
COc1cc2cc3c4c(cc(OC)c(OC)c4c2cc1OC)CCN3C	0.79µM	?	0	?	4µM
COc1ccc(NC(=O)c2cnn3c(C(F)(F)F)cc(-c4ccco4)nc23)cc1OC	?	0[11.4 µM]	0[11.4 µM]	0	0.4µM
O=C(O)c1ccc(CO)o1	0	0	0	0	0
Cc1ccc(S(=O)(=O)N(C)Cc2ccc(-c3nnco3)cc2)cc1	0	?	25.1µM	0	0
Cc1nc2cnc(N3CCN(C)CC3)nc2n(C)c1=O	0	0	0	0	0
Cn1c(=O)c(-c2ccc(F)cc2)nc2cnc(OCc3ccccc3)nc21	13µM	0	0	0	0
Cc1cc(N)n2ncc(-c3ccccc3)c2n1	0	?	0	25µM	0
SMILES	CRE Fsk mod	TSHR agonist	HEK293 cAMP ctrl	ERK AVP block	Tau fil binding
COC(=O)c1nnn(-c2nonc2N)c1CN1CCc2ccccc21	?	0	0	0	0
Cc1ccc(OCCN2CCN(C(=O)CCC(=O)Nc3nnc(C(C)C)s3)CC2)cc1	0	0	0	0	0
O=C(NCc1nc2ccccc2[nH]1)c1cccs1	0	?	5µM	-	0
COc1ccc(-c2cc(C(=O)N/N=C/c3ccc(O)cc3)[nH]n2)cc1	-	0	0	-	-
CN(C)c1ncc2nc(-c3ccccc3)c(=O)n(Cc3cccs3)c2n1	?	0	0[0.457 µM]	0	0
CN1CCN(c2nc(-c3ccc4c(c3)OCO4)nc3ccccc23)CC1	?	0	0	0	0
Cc1cccc(-n2nnnc2SC(C)C(=O)NCCC2=CCCCC2)c1 (stereo not given)	0	?	12.6µM	0	0
COc1ccc(-c2noc(-c3ccc(Br)o3)n2)cc1OC	0	?	?	0	0
CCN(CC)C(C(=O)Nc1ccc2c(c1)OCO2)c1ccccc1 (stereo not given)	0	0	0	0	0
CN(Cc1ccccc1)c1nc2c(c(=O)n(C)c(=O)n2C)n1CCCc1ccccc1	0	-	0	20µM	0
CCCNC(=O)OC[C@@H]1O[C@H](CCO/N=C\[C@@H](OC)[C@H](C)/C=C\CC(=O)OC)C=C[C@@H]1Oc1ccc(OC)cc1	-	0[11.4 µM]	0[11.4 µM]	0[11.5 µM]	-
Oc1ccc(Nc2nc(NCC3CCCO3)c3ccccc3n2)cc1 (stereo not given)	0	0	0	13µM	0
COc1ccc2nc(C)cc(N3CC(C)OC(C)C3)c2c1 (stereo not given)	0	?	16µM	0	0
Cn1c(=O)[nH]c(=O)c2c1nc(CN1CCN(c3cccc(Cl)c3)CC1)n2CCN1CCOCC1	0	0	0	0	0
Cn1c(-c2ccccc2)cc2c3no[n+]([O-])c3ccc21	0	0	0	0	10µM
O=C1CC(N2CCC(c3nc4ccccc4[nH]3)CC2)C(=O)N1Cc1ccccc1 (stereo not given)	0	-	0	0	0
N#Cc1ccc(CN2CC3(CCN(C(=O)c4cccc(F)c4)CC3)C2)cc1	0	0	0	0	0
Cn1nc(-c2ccc(Cl)cc2)c2cc(C(=O)NCC3CCCO3)sc21 (stereo not given)	5.01µM	0	0	?	0
N#Cc1ccc(CN2CCCC3(CCN(C(=O)c4cccc(F)c4)CC3)C2)cc1	0	?	?	0	0
Oc1cc2c(cc1O)[C@H](c1ccccc1)CNCC2	?	0	0	0	?
CCNc1ncc2nc(-c3ccccc3)c(=O)n(C3CC3)c2n1	?	0	0	0	0
Cc1nc2sc3c(c2c2nc(-c4ccco4)nn12)CCCC3	?	?	32µM	0	0
N#C/C(=C1\CCCN1)c1ccc2ccccc2n1	0	0	0	16µM	0
Cc1c(N2C(=O)c3ccc4c5c(ccc(c35)C2=O)CC4)c(=O)n(-c2ccccc2)n1C	0	0	0	0	15.8µM
CCN(CC)S(=O)(=O)c1ccc2[nH]cc(C(=O)NCCC3=CCCCC3)c(=O)c2c1	?	0	0	0	0
COc1ccc(CCNc2oc(COc3ccccc3Cl)nc2C#N)cc1OC	?	?	?	?	0
O=C(NCCCNC(=O)c1cccs1)c1cccs1	0	0	0	0	0
CCC1CCc2c(sc(NC(=O)c3ccoc3C)c2C(N)=O)C1 (stereo not given)	10µM	0	0	0	0
